# An excerpt weighted towards active compounds, which were near 2.4% of everything screened.
# Rango complex inh = inhibitors of Rango-importin beta complex formation; Potency, µM (series often up to 92.2 µM), without a hit: at the highest dose inhibition of complex formation; AID 540263; Rango CFP/YFP FRET sensor + importin beta, 45 min; 0.031% of 340,000 active; Q14974;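 note: 0% = DMSO wells and 100% = buffer wells lacking importin beta; nearly all actives have a fitted effect of over 15% in size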
#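 FRET biosensor Rango (snurportin 1 IBB between N-terminal EYFP and C-terminal Cerulean), 50 nM in PBS/1 mM DTT/0.02% Tween-20/0.1% BSA, preincubated 5 min RT with compound; 0.125 microM importin beta added, 45 min RT, CFP/YFP FRET ratio read.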
# PTAP TSG101 blk = blocks PTAP/TSG101 interaction to inhibit HIV-1 budding | Q99816 | Fluorescence polarization, FITC-PTAP peptide / Tsg101 binding | Potency, µM (top dose mostly 115 µM), without a hit: at the top dose activity change, negative = inhibition, usual class: inhibitors | 340,000 tested, under 10 active | AID 493005; active = well fitted inhibition curve with a large enough effect in the main read-out, with a control signal flat, not every such curve was filed as active; inconclusive = small, poorly fitted or top-dose-only effect, or effect the other way, or a change in a side signal; inactive = no such curve, though single readings can be large or run the other way; note: % of control where 0% means no effect
#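 Steps: Tsg101 binding domain dispensed (10 uM final), compounds pinned in DMSO, FITC-labeled PTAP-motif peptide added (50 nM final); after 20 min binding at room temperature, polarization measured.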
# 12-LOX inh = blocks human arachidonate 12S-lipoxygenase; Potency, µM (titrated, usually from 108 µM), inactives show at the top dose activity change, negative = inhibition, actives largely listed as inhibitors; 1.1% of 580,000 active; purified 12hLO, xylenol orange hydroperoxide absorbance; AID 1671190; active = well fitted curve in the direction sought with a large enough effect; inconclusive = small, poorly fitted or top-dose-only effect, or another doubt; inactive = no such curve, though single readings can be large; an effect the other way counts as inactive or inconclusive; note: % is set by controls: 0 for no effect and ±100 for the full control effect
# Target sequence (P18054 whole entry, looked up): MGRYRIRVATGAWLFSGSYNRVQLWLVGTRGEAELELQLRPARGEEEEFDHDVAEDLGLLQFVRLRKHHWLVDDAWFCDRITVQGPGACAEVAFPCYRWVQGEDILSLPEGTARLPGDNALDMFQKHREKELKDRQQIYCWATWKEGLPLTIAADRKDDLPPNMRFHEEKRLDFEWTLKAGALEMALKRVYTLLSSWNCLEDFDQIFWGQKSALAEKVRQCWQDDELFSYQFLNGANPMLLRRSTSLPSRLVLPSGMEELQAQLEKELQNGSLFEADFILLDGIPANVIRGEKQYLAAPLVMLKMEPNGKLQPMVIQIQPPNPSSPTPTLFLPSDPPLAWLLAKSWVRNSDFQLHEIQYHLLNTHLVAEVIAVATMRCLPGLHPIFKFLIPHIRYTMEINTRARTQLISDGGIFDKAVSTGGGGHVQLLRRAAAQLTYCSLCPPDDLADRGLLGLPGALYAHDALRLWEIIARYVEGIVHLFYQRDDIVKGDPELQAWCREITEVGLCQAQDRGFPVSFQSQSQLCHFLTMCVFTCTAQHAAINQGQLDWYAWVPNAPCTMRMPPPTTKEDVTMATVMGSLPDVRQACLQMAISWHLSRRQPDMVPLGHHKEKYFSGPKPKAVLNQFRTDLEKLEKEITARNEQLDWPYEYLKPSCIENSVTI
#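 Purified human 12hLO at 150 nM in 25 mM Hepes, 0.01% Triton X-100, pH 7.0, preincubated 15 min at room temperature with compound. Reaction started with 40 uM arachidonic acid, 30 min at room temperature. Hydroperoxide measured by Fe-xylenol orange, 573/405 nm absorbance ratio.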
# ClpP mod = qHTS Assay for Activators of ClpP; 1.9% of 340,000 active; ATP-dependent Clp protease proteolytic subunit (Bacillus subtilis (strain 168)), P80244; Potency, µM (titrated, usually from 57.5 µM), for the others: at the top dose activity change, negative = active; purified B. subtilis ClpP, FRET peptide cleavage, 20 min; active = well fitted falling curve with a large enough effect; inconclusive = small, poorly fitted or top-dose-only effect; inactive = no such curve, though single readings can be large or run the other way; note: the source files actives as falling curves though it sought activators and does not explain the sign; nearly all actives have a fitted effect of over 65% in size
#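 ClpP 10 microg/mL final, pH 8 Tris/KCl buffer with BSA, glycerol, Tween-20; compound pinned in; FRET-FV substrate; RT 20 min; Ex320/Em430; ΔFRET vs ADEP 5.8 microM, DMSO, no enzyme.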
# Rango dissoc inh = prevents RanGTP from dissociating the Rango-importin beta complex; O95149+P62826; Biochemical FRET Rango-importin beta, RanGTP-induced dissociation; Potency, µM (titrated, usually from 46.1 µM), inactives show at the highest dose activity change, negative = inhibition; 0.071% of 340,000 active; note: % of control where 0% means no effect; nearly all actives have a fitted effect of over 45% in size
#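 Recombinant Rango FRET biosensor (EYFP–snurportin 1 IBB–cerulean CFP10) at 0.1 uM premixed with 0.25 uM importin beta in PBS, 1 mM DTT, 0.02% Tween-20, 0.1% BSA. Compound added 5 min; RanGTP-RCC1 (0.6 uM Ran, 2 mM GTP, 0.2 uM RCC1) then triggers release, read at 45 min.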
# TDP1 inh = inhibitors of human tyrosyl-DNA phosphodiesterase TDP1; Q9NUW8; recombinant TDP1, AlphaScreen DNA substrate cleavage; Potency, µM (series often up to 130 µM), without a hit: at the top dose activity change, negative = inhibition, most hits filed as inhibitors; 0.28% of 350,000 active; active = well fitted curve in the direction sought with a large enough effect; inconclusive = small, poorly fitted or top-dose-only effect, or another doubt; inactive = no such curve, though single readings can be large; an effect the other way counts as inactive or inconclusive; note: % is set by controls: 0 for no effect and ±100 for the full control effect; nearly all actives have a fitted effect of over 40% in size
#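 Compounds were preincubated with Tdp1 (1 nM final) for 15 min at room temperature before substrate (15 nM final) started a 5 min reaction; beads (10 ug/ml final) were then added for 10 min before AlphaScreen detection.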
# * marks the source's active call; other numbers are inactive results; ? = inconclusive; / = not tested or not shown; [ ] = dose if it differs, or a comment. Unless noted, calls come from the whole dose curve. Potency is the fitted concentration of half-maximal effect.
SMILES,Rango complex inh,PTAP TSG101 blk,12-LOX inh,ClpP mod,Rango dissoc inh,TDP1 inh
COc1ccc(-c2noc3c2-c2nc(-c4c(F)cccc4F)sc2CC3)cc1,1%,-8%,?,-10%,-13%,/
CCn1c2ccccc2c2cc(CN3CCN(Cc4ccc(OC)c(OC)c4)CC3)ccc21,/,/,?,?,/,-10%[12.3 µM]
Cc1ccc(-c2csc(CCn3nc(C)c4c(C(F)(F)F)cc(=O)[nH]c43)n2)cc1,/,/,10µM*,/,/,/
O=C1c2ccccc2NC(c2ccc(Cl)cc2Cl)N1Cc1ccccc1 (stereo unspecified),-3%,-2%,0%,32µM*,1%,5%
CC(C)CC(=O)N1CCC(C(=O)N2CCCCCCNC(=O)CC2)CC1,/,/,50%,/,/,/
O=c1[nH]c(=S)[nH]nc1Cc1ccc(Cl)c(Cl)c1,5%,-9%,6.3µM*,/,6%,/
COc1ccc2nc(Nc3ccc4c(c3)OCO4)sc2c1,3%,-3%,?,0%,?,2%
O=C1[C@@H]2[C@@H](CN3CN(c4ccccc4)N=C(c4ccccc4)[C@@]23c2ccccc2)C(=O)N1c1ccccc1,?,-1%,-13%,3.5µM*,?,/
COc1ccccc1-c1nnc(N)s1,3%,-1%,-7%,/,18%,4%
S=C(NN=C1CCC(c2ccccc2)CC1)NC1CCCCC1 (stereo unspecified),/,/,35µM*,/,/,/
CC(NCC(C#N)CCC#N)c1ccccn1 (stereo unspecified),/,/,-4%,/,/,/
COC(=O)CSc1nc(-c2ccc(C)cc2)c2c(c1C#N)CCCC2,?,-2%,-12%,28µM*,-18%,-6%
O=C(N[C@H]1CO[C@H]2[C@@H]1OC[C@@H]2n1nnnc1Oc1ccccc1)c1ccc(C(F)(F)F)cc1,/,/,-1%,/,/,/
O=C(C1CCCN(Cc2ccccc2[N+](=O)[O-])C1)N1CCCC1 (stereo unspecified),1%,-4%,?,28µM*,-1%,/
CC(C)c1ccc(C(=O)N2CCC(N3CC4CC(C3)[C@H]3CCCC(=O)N3C4)CC2)cc1 (stereo partly specified),/,/,1%,/,/,/
CN(C)c1ncc2c(n1)C(C)(C(=O)NCc1cccc(Cl)c1)CCC2 (stereo unspecified),/,/,15%[176 µM],/,/,/
Cn1cncc1C(=O)NC1CCN(c2ccc(=O)n(C)n2)CC1,/,/,-9%,/,/,/
CCOC(=O)c1[nH]c2ccc(OC)cc2c1NC(=O)CCN1CCC(C(=O)OCC)CC1,/,/,-6%,/,/,/
Cc1nc(CN2Cc3nc(Oc4ccccc4)ccc3OCC2=O)cs1,/,/,16%[176 µM],/,/,/
Cc1ccc2c(c1)-c1cc(C)nn1C(c1sccc1C)N2 (stereo unspecified),?,-7%,0%,16µM*,-9%,0%
Cc1ccc2nc(-c3ccccc3)cc(C(=O)NCCCn3ccnc3)c2c1,0%,-4%,10%,16µM*,-3%,6%
CCn1nccc1C(=O)N1CCC(c2noc(COc3ccc(F)cc3)n2)C1 (stereo unspecified),/,/,87%,/,/,/
COC(=O)C1=C(C)N(c2ccccc2)C(=O)CC1C(=O)Nc1ccccc1 (stereo unspecified),/,/,3%,/,/,/
CC(=O)Nc1ccc(/C(C)=N\OCC(=O)NC(C)C(C)C)cc1 (stereo unspecified),/,/,-5%,/,/,/
Cc1ccc(C)c(-n2sc3ccc(F)cc3c2=O)c1,0%,-1%,1.6µM*,1%,1%,0%
SMILES,Rango complex inh,PTAP TSG101 blk,12-LOX inh,ClpP mod,Rango dissoc inh,TDP1 inh
NC(=O)c1ccc(NC(=O)COC(=O)c2cc3c(s2)CCC3)cc1,?,-3%,-12%,-18%,-15%,7.1µM*
c1ccc(CNc2ncncc2-c2ccc3c(c2)OCO3)cc1,/,/,25µM*,/,/,/
Cc1cnc(CNc2ncncc2-c2ccccc2CN(C)C)cn1,/,/,?,/,/,28µM*
Cc1ccc(-n2c(C)cc(/C=N/NC(N)=S)c2C)cc1,0%,-5%,45µM*,-5%,-22%,8%
O=C(NC(=S)Nc1ccc(CN2CCCCC2)cc1)c1cccc(OCc2ccccc2)c1,-5%,0%,32µM*,/,?,5%
Cc1ccc(Cc2c(-c3ccc(Br)cc3)nc3ccc(Cl)cn23)cc1,/,/,35µM*,-12%,/,/
O=[N+]([O-])c1ccc(/C=N/Nc2ccc3ccccc3c2)o1,7%,0%,10µM*,-2%,0%,12%
COc1ccc(-c2nnc(-c3cccs3)o2)cc1OC,5%,-11%,6%,32µM*,-1%,-1%
Cc1ccc(C2NNC(=O)C2NC(=O)c2ccccc2)cc1 (stereo unspecified),1%,1%,25µM*,-1%,0%,8%
CCCCCC(=O)N/N=C/c1ccc(N(C)C)cc1,0%,1%,-18%,28µM*,11%,3%
CCNc1cc(N2CCC(CCC(=O)NC(CC)CC)CC2)ncn1,/,/,4%,/,/,/
COc1ccccc1C1CC(=O)Oc2cc(C)c(Cl)cc21 (stereo unspecified),-1%,-3%,40µM*,-1%,4%,?
COc1ccc(C(=O)Nc2ccc(C)cc2)cc1S(=O)(=O)NC1CCCC1,/,/,-1%,/,/,/
O=C(COc1ccc(Cl)cc1)N1CCN(c2cc(-c3cccs3)[nH]n2)CC1,/,/,-13%,/,/,/
Cc1cccc(CN2CCCC3(Cc4ccccc4CNC3=O)C2)n1 (stereo unspecified),/,/,2%[6.33 µM],/,/,/
O=C(CN1C(=O)N/C(=C\c2cccn2-c2cccc(C(=O)O)c2)C1=O)Nc1ccccc1F,/,/,/,/,/,-7%
COc1ccc(N2C(=O)/C(=C/c3cccs3)NC2=S)cc1,?,-4%,?,0%,16µM*[inhibitor],3%
COc1ccc(S(=O)(=O)N2CCN(c3ccccn3)CC2)cc1OC,13%,1%,9%,?,2%,0%
Cc1cc(OCC(=O)N2CCCCC2CCN2CCOCC2)ccc1Cl (stereo unspecified),/,/,-20%,/,/,/
COc1ccc(-c2ccc(C(=O)NC3CC(c4cc(=O)[nH]c(N)n4)C3)o2)cc1 (stereo unspecified),/,/,-62%,/,/,/
COc1ccc(/C=C/C(=O)OCCN(C)C(C)C)cc1,/,/,40%,/,/,/
COc1ccccc1N1CCN(CC(=O)Nc2nccs2)CC1,0%,-2%,20µM*,0%,-5%,/
CCOc1ccccc1NC(=O)Nc1ccc2nc(N3CCN(C)CC3)cc(C)c2c1,/,/,4%,11µM*,/,5%
O=C(Nc1ccc(F)cc1F)c1ccc2c(Cl)c3c(nc2c1)CCC3,/,/,-2%,/,/,/

# Bioassay records as filed in PubChem.
